In PubChem BioAssay AID449739 (Vanderbilt High Throughput Screening Facility, 2010):
Among all 100,000 compounds or so, about 4,200 (4.2%) were called active. For the sample, actives were picked, then their nearest neighbours and some compounds at random. A number with no mark means an inactive call.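 Rule for the calls: active = single-dose well whose peak fluorescence ratio is a statistical outlier from its plate by either plate-standardised score or position-corrected B-score; inactive = the rest.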

What follows are compounds tested against Voltage-dependent T-type calcium channel subunit alpha-1H (Homo sapiens) (UniProt O95180) (assay: Cav3.2 calcium influx blockers – cell-based, Fluo-4 calcium fluorescence, FDSS, MLSMR library, primary screen (AID 449739)). Settings: Cav3.2-expressing cells, at 10 µM, active compounds read low.
Sequence of Voltage-dependent T-type calcium channel subunit alpha-1H (Homo sapiens) (O95180 whole entry, looked up): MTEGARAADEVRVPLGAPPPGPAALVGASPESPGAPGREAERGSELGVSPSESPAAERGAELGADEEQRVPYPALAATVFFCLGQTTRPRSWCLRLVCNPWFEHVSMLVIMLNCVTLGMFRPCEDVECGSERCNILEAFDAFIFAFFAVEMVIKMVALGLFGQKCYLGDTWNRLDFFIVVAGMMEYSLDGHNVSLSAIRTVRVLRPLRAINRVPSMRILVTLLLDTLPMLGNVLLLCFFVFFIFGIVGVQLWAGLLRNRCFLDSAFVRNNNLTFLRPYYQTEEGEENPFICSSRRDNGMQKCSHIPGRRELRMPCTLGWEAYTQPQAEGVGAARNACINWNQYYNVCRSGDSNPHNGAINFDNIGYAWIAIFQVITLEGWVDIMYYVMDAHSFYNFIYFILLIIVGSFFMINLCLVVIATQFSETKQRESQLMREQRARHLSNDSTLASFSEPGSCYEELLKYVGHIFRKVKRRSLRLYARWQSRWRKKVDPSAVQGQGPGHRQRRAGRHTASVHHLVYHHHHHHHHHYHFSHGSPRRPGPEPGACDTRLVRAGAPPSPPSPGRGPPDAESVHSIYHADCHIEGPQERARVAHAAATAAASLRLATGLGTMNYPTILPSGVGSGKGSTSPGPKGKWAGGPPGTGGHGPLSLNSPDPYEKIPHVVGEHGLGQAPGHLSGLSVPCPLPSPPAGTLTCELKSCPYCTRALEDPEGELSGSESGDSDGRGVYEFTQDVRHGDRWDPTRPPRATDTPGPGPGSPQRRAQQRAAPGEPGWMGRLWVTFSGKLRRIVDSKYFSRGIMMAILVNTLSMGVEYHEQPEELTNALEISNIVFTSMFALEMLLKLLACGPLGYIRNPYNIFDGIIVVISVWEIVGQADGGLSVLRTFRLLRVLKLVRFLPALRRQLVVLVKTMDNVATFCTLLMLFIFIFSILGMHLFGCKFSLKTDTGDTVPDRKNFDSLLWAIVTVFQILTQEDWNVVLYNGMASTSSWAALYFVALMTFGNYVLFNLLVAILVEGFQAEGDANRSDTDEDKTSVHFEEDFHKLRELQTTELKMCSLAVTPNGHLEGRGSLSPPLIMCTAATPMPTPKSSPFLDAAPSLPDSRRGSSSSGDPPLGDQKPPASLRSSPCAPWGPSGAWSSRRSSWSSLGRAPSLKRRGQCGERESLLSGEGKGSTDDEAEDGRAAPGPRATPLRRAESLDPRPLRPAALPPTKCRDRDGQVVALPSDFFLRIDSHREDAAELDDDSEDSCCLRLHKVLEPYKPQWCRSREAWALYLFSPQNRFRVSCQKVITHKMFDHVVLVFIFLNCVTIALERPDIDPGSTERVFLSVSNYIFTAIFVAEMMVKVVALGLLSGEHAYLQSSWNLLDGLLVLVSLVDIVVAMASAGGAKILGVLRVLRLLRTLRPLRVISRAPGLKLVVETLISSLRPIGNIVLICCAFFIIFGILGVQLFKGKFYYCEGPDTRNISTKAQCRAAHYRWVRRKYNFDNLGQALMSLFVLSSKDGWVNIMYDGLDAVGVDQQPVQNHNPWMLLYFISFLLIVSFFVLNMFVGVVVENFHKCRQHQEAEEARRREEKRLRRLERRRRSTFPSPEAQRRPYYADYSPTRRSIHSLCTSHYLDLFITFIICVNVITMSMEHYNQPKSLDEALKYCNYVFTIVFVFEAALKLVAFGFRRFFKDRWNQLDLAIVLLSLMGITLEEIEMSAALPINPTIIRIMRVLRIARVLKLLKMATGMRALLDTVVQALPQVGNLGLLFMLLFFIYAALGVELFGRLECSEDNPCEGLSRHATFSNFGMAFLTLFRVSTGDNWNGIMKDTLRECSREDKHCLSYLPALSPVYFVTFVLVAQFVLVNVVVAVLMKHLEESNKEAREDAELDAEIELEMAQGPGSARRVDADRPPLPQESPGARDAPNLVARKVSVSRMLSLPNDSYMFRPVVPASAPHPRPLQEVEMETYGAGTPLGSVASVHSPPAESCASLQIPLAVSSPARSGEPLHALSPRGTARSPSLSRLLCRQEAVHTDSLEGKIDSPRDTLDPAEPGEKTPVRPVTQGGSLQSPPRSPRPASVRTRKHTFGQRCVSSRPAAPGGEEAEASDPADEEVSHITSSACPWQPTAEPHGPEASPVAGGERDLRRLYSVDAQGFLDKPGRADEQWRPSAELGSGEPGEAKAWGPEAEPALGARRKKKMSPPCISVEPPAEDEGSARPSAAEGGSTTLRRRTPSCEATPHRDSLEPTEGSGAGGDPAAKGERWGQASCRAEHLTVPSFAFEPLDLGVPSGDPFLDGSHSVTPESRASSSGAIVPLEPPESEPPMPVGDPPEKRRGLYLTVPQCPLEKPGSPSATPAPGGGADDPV
CCCn1c(C(O)c2cc(OC)ccc2OC)nc2ccccc21 (stereo unspecified) was tested, and the B-score was -1.69. CCOC(=O)c1c(NC(=O)C(C)Sc2c[nH]c3ccccc23)sc2c1CCC2 (stereo unspecified) was tested, and the B-score was -0.96. Compound O=C1CCC(=O)N(O)CCCCCNC(=O)CCC(=O)N(O)CCCCCNC(=O)CCC(=O)N(O)CCCCCN1 has a B-score of 0.127. In the case of O=C(CSc1nnc(-c2ccccn2)n1-c1ccccc1)Nc1ccc2c(c1)OCO2, the B-score is reported as 0.144. COP1(=O)C[C@@H](O)[C@@H](O)[C@@H](COCc2ccccc2)O1 (stereo partly specified) was tested, and the B-score was 0.634. In the case of O=C(c1ccc(-n2cnnn2)cc1)N1CCN(C(c2ccccc2)c2ccccc2)CC1, the B-score is reported as -4.29 (active). Cc1ccc(/C=N\n2c(-c3ccccc3)n[nH]c2=S)s1 was tested, and the B-score was -0.0777. CONC(=O)c1cc(OCC(F)(F)F)ccc1OCC(F)(F)F was tested, and the B-score was 0.627. With COC(=O)C1=C(Nc2ccc(C)cc2)C=C(C)C(C(=O)OC)C1c1ccc(F)cc1 (stereo unspecified) the B-score was -5.1 (active). Work on O=[N+]([O-])c1ccccc1NCc1ccc(Cl)cc1 yielded a B-score of -0.134. Compound Cn1c(=O)n(C)c2cc(/C=N/NC(=O)c3cccc(Br)c3)ccc21 has a B-score of 1.83. With CC1Cc2ccccc2N1C(=O)CSc1nc2ccccc2o1 (stereo unspecified) the B-score was -4.15 (active). Compound O=C1c2ccccc2S(=O)(=O)c2cc(N3CCN(c4ccccn4)CC3)ccc21 has a B-score of 0.804. NC(=O)CC(NC(=O)Cc1cccc2ccccc12)c1ccc(NCc2cc(F)ccc2F)c([N+](=O)[O-])c1 (stereo unspecified) was tested, and the B-score was -0.287. In the case of CC(C)C(=O)OCC(=O)Nc1ccc2c(c1)CCC2, the B-score is reported as 0.246. With CCOC(=O)c1cccc(NC(=O)CN(c2ccc(C)cc2)S(=O)(=O)c2c(C)noc2C)c1 the B-score was -6.06 (active). CC(C)(C)NC(=O)C(c1ccco1)N(Cc1ccc2c(c1)OCO2)C(=O)Cn1nnc2ccccc21 (stereo unspecified) gave a B-score of -1.57. O=C(Nc1ccc(N2CCN(C(=O)c3ccccc3)CC2)c(Cl)c1)c1cccnc1 was tested, and the B-score was 1.44. Work on Cc1nc(SCC(=O)c2ccccc2)c([N+](=O)[O-])[nH]1 yielded a B-score of 0.184. For O=C(CCCn1c(=O)[nH]c2cc(Cl)ccc2c1=O)NCCN1CCN(c2ccccc2)CC1, the B-score was 0.27. Work on O=S(=O)(NCc1cccnc1)c1ccc(Cl)nc1 yielded a B-score of 0.0815. Compound O=C(NCC1CCCO1)/C(=C\c1ccco1)NC(=O)c1ccccc1 (stereo unspecified) has a B-score of 0.14. O=C(CN1CCN(C(=O)c2ccco2)CC1)Nc1ccc(Cl)c(C(F)(F)F)c1 was tested, and the B-score was -6.28 (active). For COc1ccccc1CSc1nc2ccccc2[nH]1, the B-score was -0.942. In the case of COc1ccc(OC)c(NC(=O)CCN2CCC(C)CC2)c1, the B-score is reported as -3.95 (active). Cc1ccc(-n2c(C)cc(/C=C(\C#N)C(=O)NCC3CCCO3)c2C)cc1 (stereo unspecified) gave a B-score of -1.95. In the case of C=C(C)Cn1c(C)cc(C)c(S(=O)(=O)c2ccccc2C)c1=O, the B-score is reported as -4.84 (active). CC(C)N(C(=O)COC(=O)c1ccccc1C(=O)N1CCN(c2ccc(F)cc2)CC1)C(C)C showed a B-score of 0.00273. For C/C(=N\NS(=O)(=O)c1cccc([N+](=O)[O-])c1)c1cc2ccccc2o1, the B-score was -0.824. Work on CCn1c(COc2ccc(OC)cc2)nnc1SCC(=O)Nc1cc(OC)ccc1OC yielded a B-score of -0.694. c1ccc(CSc2nnc(-c3ccco3)c(-c3ccco3)n2)cc1 showed a B-score of 0.232. With COC(=O)COc1cccc2c(=O)n(CC(=O)NCCc3ccc(OC)c(OC)c3)ccc12 the B-score was 1.52. Work on C1=C(CCNc2ncnc3c2cnn3-c2ccccc2)CCCC1 yielded a B-score of -0.0964. With O=C(Cc1ccc(-n2c(=O)c3sccc3n(Cc3ccc(F)cc3)c2=O)cc1)NCc1ccco1 the B-score was -0.875. For Cc1cc(C(=O)OCC(=O)NCc2ccco2)c(C)n1-c1ccccc1, the B-score was -4.45 (active). O=C(O)CSCc1nc2ccccc2s1 gave a B-score of 1.19. In the case of O=C(CN1CCN(CC(=O)Nc2ccc3c(c2)OCO3)CC1)Nc1ccc(F)cc1, the B-score is reported as 2.27. In the case of CC(C)(C)c1nc2ccccc2c(=O)n1N1C(=O)c2ccccc2C1=O, the B-score is reported as -0.127. In the case of COc1ccc(N2CCN(C(=O)c3ccc4c(Cl)c5c(nc4c3)CCCC5)CC2)cc1, the B-score is reported as -0.0196. In the case of COc1ccc2c(c1)CC[C@@H]1[C@@H]2CC[C@]2(C)C(=O)CC[C@@H]12, the B-score is reported as -0.311. In the case of Cc1c(C(=O)OC(C)C)sc(NC(=O)c2cccnc2)c1C#N, the B-score is reported as -2.15. NS(=O)(=O)c1ccc(Nc2nc(-c3ccccc3)cs2)cc1 gave a B-score of 0.0269. For CCCCOc1ccc(N(CC(=O)NCC2CCCO2)C(=O)CCC(=O)Nc2cc(C)ccn2)cc1 (stereo unspecified), the B-score was -9.41 (active). CCC(=O)NC(=Nc1nc2ccccc2s1)NC(=O)CC gave a B-score of -0.485. In the case of Cc1ccc(C2(c3ccc(C)cc3)NC(=O)N(Cc3c(C)noc3C)C2=O)cc1, the B-score is reported as -6.31 (active). Cc1nn2c(c1-c1ccccc1)N=C(c1ccco1)CC2c1ccccc1 (stereo unspecified) was tested, and the B-score was -4.41 (active). Compound COc1cccc2c1OCC(C(=O)NCc1ccc(Cl)cc1Cl)=C2 has a B-score of -1.48. Cc1ccc(-c2noc(CCC(N)=O)n2)cc1 was tested, and the B-score was 0.127. Compound O=C(NC1=NCCS1)[C@H](Cc1ccccc1)N1C(=O)c2ccccc2C1=O has a B-score of -0.0971. With COCCNC(=O)c1ccccc1-c1nc(-c2ccccc2Cl)no1 the B-score was -0.0406. O=C(NC1CCCCC1)N1CCc2[nH]c3ccccc3c2C1 gave a B-score of -0.408. Compound C=CCSc1nnc2c(n1)-c1cccc3cccc-2c13 has a B-score of 0.673. CS(=O)(=O)N(CC(O)Cn1c2ccccc2c2ccccc21)c1cccc2ccccc12 (stereo unspecified) was tested, and the B-score was 1.02. With Cc1ccccc1CSCCNC(=O)c1ccc(N(C)S(=O)(=O)c2ccccc2)cc1 the B-score was -5.82 (active). Work on O=C(Nc1cccc2ncccc12)C(Cl)(Cl)Cl yielded a B-score of 1.36. O=C(NCCSCc1ccccc1)c1ccc(Cl)c(S(=O)(=O)N2CCOCC2)c1 showed a B-score of -3.48. For O=[N+]([O-])c1ccc(NCCCN2CCOCC2)c(Cl)c1, the B-score was 0.715. In the case of COc1ccccc1NC(=O)[C@H](COCc1ccccc1)NC(=O)OC(C)(C)C, the B-score is reported as -4.41 (active). For COc1ccc(NC(=O)Cn2c(-c3ccc(OC)cc3)cn(-c3ccc(C)cc3)c2=O)cc1, the B-score was -4.33 (active). With CC(C)(C)OC(=O)NCCCC1=CC2=CC(=O)C(C)(OC(=O)c3ccco3)C(=O)C2=CO1 (stereo unspecified) the B-score was 0.291. With COc1cccc(N(CC(=O)N2CCc3ccccc3C2)S(C)(=O)=O)c1 the B-score was 1.04.
